Drawing on PubChem BioAssay (NCI), this text covers growth for 9 molecules.

What all share (experiment): NCI-60 one-dose screen, 48 h (100 = growth as untreated, 0 = no growth, -100 = all killed)
For one experiment, the system named is NCI-H23 lung. The settings on record: 10 µM unless noted.
In a further experiment the test system is HOP-62 NSCLC. To be noted: 10 µM unless noted.
A further experiment concerns NCI-H460 lung. The settings on record: 10 µM unless noted.
The subject of another experiment is A549/ATCC NSCLC. To be noted: 10 µM unless noted.
The next experiment deals with K-562 leukemia. The settings on record: 10 µM unless noted.
The subject of another experiment is RXF 393 renal. To be noted: 10 µM unless noted.
Another experiment relates to SF-295 CNS. The settings on record: 10 µM unless noted.
The next experiment concerns UACC-257 melanoma. The settings on record: 10 µM unless noted.
A further experiment concerns U251 CNS. To be noted: 10 µM unless noted.
Another experiment relates to LOX IMVI melanoma. To be noted: 10 µM unless noted.
The test system of another experiment is SK-MEL-28 melanoma. To be noted: 10 µM unless noted.
The next experiment deals with SK-MEL-2 melanoma. The settings on record: 10 µM unless noted.
In a further experiment the test system is UO-31 renal. To be noted: 10 µM unless noted.
The next experiment relates to A498 renal. To be noted: 10 µM unless noted.
For the next experiment, the system named is HL-60(TB) leukemia. To be noted: 10 µM unless noted.
The subject of a further experiment is SR leukemia. To be noted: 10 µM.
The next experiment deals with OVCAR-4 ovarian. To be noted: 10 µM unless noted.
The subject of another experiment is BT-549 breast. The settings on record: 10 µM.
A further experiment relates to HCC-2998 colon. The settings on record: 10 µM unless noted.
The test system of a further experiment is TK-10 renal. To be noted: 10 µM unless noted.

The panel holds about 83,000 compounds, 20% with a hit somewhere; the sample as a whole holds those more often.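 Assay: single dose, 48 h. Readout: percent growth (0 = no net growth; negative = cell death). Active: <10.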 Unmarked numbers belong to inactive results. Activity calls are given as the source filed them.

As to `COc1ccc2c(c1)NC1=C(C(=O)OC1)C2c1cc(OC)c(OC)c(OC)c1` (stereo unspecified), the growth in the experiment on NCI-H23 lung is 16.2%; with HOP-62 NSCLC, 44.2%; with NCI-H460 lung, 4.55% (active); in the experiment on A549/ATCC NSCLC, 15.6%; in the experiment with K-562 leukemia it was 7.31% (active); in the experiment on RXF 393 renal it was 36.7%. The growth was 1.12% (active) with SF-295 CNS; 62.4% in the experiment with UACC-257 melanoma; 5.77% (active) with U251 CNS; 11.9% in the experiment with LOX IMVI melanoma; 66.2% in the experiment on SK-MEL-28 melanoma; 15.7% in the experiment on SK-MEL-2 melanoma. Besides, the growth in the experiment on UO-31 renal was 47.2%; in the experiment on A498 renal, -13.7% (active); in the experiment with HL-60(TB) leukemia, -31.3% (active); with SR leukemia it was 5.65% (active); in the experiment with OVCAR-4 ovarian, 37%; with BT-549 breast it was 7.12% (active). In the experiment on HCC-2998 colon, the growth was 10.9%.
Turning to `Cc1cc(C)nc(C)c1.[Cl][Hg][Cl]`, the growth in the experiment on NCI-H23 lung is 98.9%; in the experiment with HOP-62 NSCLC, 102%; in the experiment on NCI-H460 lung, 101%; with A549/ATCC NSCLC, 97.2%; in the experiment on K-562 leukemia it was 83.6%; with RXF 393 renal, 124%. Also, the growth is 94.9% with SF-295 CNS; 93.8% with UACC-257 melanoma; 91.6% in the experiment on U251 CNS; 80.2% in the experiment with LOX IMVI melanoma; 94% with SK-MEL-28 melanoma; 98.7% in the experiment with SK-MEL-2 melanoma. For the same molecule, the growth in the experiment on UO-31 renal is 95.5%; with TK-10 renal, 108%; with A498 renal it was 120%; in the experiment on HL-60(TB) leukemia, 93.7%; with OVCAR-4 ovarian, 103%; with BT-549 breast, 100%. Further, in the experiment with HCC-2998 colon, the growth is 114%.
On to `CCCC(C)(C)c1ccc2c(c1)OC(C)(C)[C@@H]1CC=C(C)C[C@@H]21`, for which the growth with NCI-H23 lung was 96.1%; in the experiment with HOP-62 NSCLC it was 90.4%; with NCI-H460 lung, 106%; with A549/ATCC NSCLC, 88.2%; in the experiment on K-562 leukemia it was 92.3%; in the experiment with RXF 393 renal, 108%. The growth in the experiment with SF-295 CNS is 101%; in the experiment with UACC-257 melanoma, 93.1%; in the experiment on U251 CNS it was 96.2%; with LOX IMVI melanoma, 96.3%; with SK-MEL-28 melanoma, 112%; with SK-MEL-2 melanoma, 94.7%. The growth is 79.8% with UO-31 renal; 107% in the experiment on TK-10 renal; 83.9% in the experiment on A498 renal; 92.7% with HL-60(TB) leukemia; 95.7% in the experiment with SR leukemia; 100% in the experiment with OVCAR-4 ovarian. In addition, the growth in the experiment with BT-549 breast was 97.7%; in the experiment with HCC-2998 colon it was 109%.
As to `CCC(CC)(c1ccccc1)C(OC(N)=O)c1ccccc1` (stereo unspecified), the growth in the experiment on NCI-H23 lung is 79.9%; in the experiment on HOP-62 NSCLC, 84.7%; in the experiment on NCI-H460 lung it was 90.1%; in the experiment on A549/ATCC NSCLC, 76%; in the experiment with K-562 leukemia, 66%; with SF-295 CNS, 71.9%. For the same molecule, the growth in the experiment with UACC-257 melanoma is 85.8%; with U251 CNS, 82.1%; with LOX IMVI melanoma, 77.8%; in the experiment on SK-MEL-2 melanoma, 79.2%; with UO-31 renal it was 71.4%; with A498 renal, 79.2%. In addition, the growth was 96.1% with HL-60(TB) leukemia, 72.8% with SR leukemia, 83.7% with OVCAR-4 ovarian and 110% in the experiment on BT-549 breast.
On to `NC(=O)C(Br)CBr` (stereo unspecified), for which the growth is 24.1% with NCI-H23 lung; -40.8% (active) with HOP-62 NSCLC; 4.13% (active) in the experiment with NCI-H460 lung; 4.34% (active) in the experiment on A549/ATCC NSCLC; -50.1% (active) with K-562 leukemia; 81.1% in the experiment on SF-295 CNS. Also, the growth is -83.5% (active) with UACC-257 melanoma; 26.9% with U251 CNS; 3.13% (active) with LOX IMVI melanoma; -85.3% (active) in the experiment with SK-MEL-2 melanoma; -51.8% (active) in the experiment with UO-31 renal; 103% in the experiment on A498 renal. For the same molecule, the results for the growth in the experiment with HL-60(TB) leukemia, with OVCAR-4 ovarian and in the experiment with HCC-2998 colon were -23.2% (active), -100% (active) and 38.4%, respectively.
`NC(Cc1ccc2c(c1)OCO2)c1ccc2c(c1)OCO2` (stereo unspecified): the growth was 105% in the experiment on NCI-H23 lung; 105% in the experiment with HOP-62 NSCLC; 104% in the experiment with NCI-H460 lung; 104% in the experiment with A549/ATCC NSCLC; 96.5% with K-562 leukemia; 96.8% in the experiment with SF-295 CNS. The growth in the experiment on UACC-257 melanoma is 103%; with U251 CNS, 107%; in the experiment with LOX IMVI melanoma it was 99.8%; in the experiment with SK-MEL-28 melanoma it was 101%; with SK-MEL-2 melanoma it was 107%; in the experiment on UO-31 renal, 100%. The growth in the experiment on TK-10 renal was 105%; with A498 renal, 92.1%; in the experiment with HL-60(TB) leukemia, 108%; in the experiment with SR leukemia it was 83.9%; in the experiment with OVCAR-4 ovarian, 101%; with HCC-2998 colon it was 106%.
As for `[Cl][Hg][n]1cnc2c(Cl)c(Cl)c(Cl)cc21`, the growth with NCI-H23 lung was 101%; with HOP-62 NSCLC, 109%; with NCI-H460 lung it was 98.1%; with A549/ATCC NSCLC it was 86.7%; in the experiment on K-562 leukemia it was 96.5%; in the experiment with RXF 393 renal, 140%. The growth in the experiment on SF-295 CNS is 96.1%; with UACC-257 melanoma, 96.2%; with U251 CNS, 78.2%; in the experiment with LOX IMVI melanoma, 79.6%; in the experiment on SK-MEL-28 melanoma, 107%; in the experiment on UO-31 renal, 86.4%. In addition, the growth with TK-10 renal is 108%; with A498 renal, 104%; in the experiment on HL-60(TB) leukemia, 99.9%; with SR leukemia, 80.1%; in the experiment on OVCAR-4 ovarian it was 109%; with BT-549 breast, 112%. Also, the growth with HCC-2998 colon was 107%.
Consider `ClCCN(CCCl)c1nc(Cl)c(C2CC(c3ccccc3)=NN2c2ccccc2)s1` (stereo unspecified), for which the growth is 86.8% with NCI-H23 lung; 79.5% in the experiment with HOP-62 NSCLC; 89.1% with NCI-H460 lung; 88.9% with A549/ATCC NSCLC; 68.3% in the experiment on K-562 leukemia; 94.2% in the experiment on RXF 393 renal. In addition, the growth was 98.6% with SF-295 CNS; 85.8% in the experiment on UACC-257 melanoma; 86.1% in the experiment on U251 CNS; 85.3% in the experiment on LOX IMVI melanoma; 98.6% in the experiment with SK-MEL-28 melanoma; 93.9% in the experiment with SK-MEL-2 melanoma. Besides, the growth was 72.4% with UO-31 renal; 108% in the experiment on TK-10 renal; 103% with A498 renal; 101% in the experiment on HL-60(TB) leukemia; 88.4% in the experiment on SR leukemia; 87.1% with OVCAR-4 ovarian. Further, the growth in the experiment on BT-549 breast was 99.3%; in the experiment on HCC-2998 colon, 110%.
As to `C[C@]12CC[C@@H]3C4=C(CC[C@H]3[C@@H]1CC[C@@H]2O)CC(=O)CC4`, the growth is 98.3% in the experiment on NCI-H23 lung; 103% in the experiment with HOP-62 NSCLC; 105% in the experiment on NCI-H460 lung; 98.4% in the experiment on A549/ATCC NSCLC; 96.9% with K-562 leukemia; 100% with RXF 393 renal. Besides, the growth in the experiment with SF-295 CNS is 102%; in the experiment with UACC-257 melanoma, 92.8%; with U251 CNS it was 96.8%; with LOX IMVI melanoma, 90.2%; with SK-MEL-28 melanoma, 107%; with SK-MEL-2 melanoma, 127%. Moreover, the growth is 92% in the experiment on UO-31 renal; 113% in the experiment with TK-10 renal; 90.6% in the experiment on A498 renal; 99.5% in the experiment on HL-60(TB) leukemia; 97.5% in the experiment with SR leukemia; 111% with OVCAR-4 ovarian. Also, the growth in the experiment with BT-549 breast is 122%; in the experiment with HCC-2998 colon it was 104%.
